The values below come from PubChem BioAssay.

The term inhibition denotes the change of the read-out against control, counted positive when it falls.

“And” between values parts separate entries of the source, which are not always exact repeats. Equal entries are not always repeated. Results filed as inconclusive are left out. The source made the active and inactive calls. Cut-off read from the data, not from the text of the source, unless noted: active = inhibition above about 80%; inactive = the rest.

The target in assay [1] is ATP-dependent translocase ABCB1 (Homo sapiens) (UniProt P08183). Briefly: P-glycoprotein substrate transport blockade – cell-based (AID 377; in the data active = fluorescence slope change above about 50%). Particulars: MDR1-expressing cells, fluorescent substrate accumulation slope; stronger effect = higher value; concentration not given here.
Assay [2] is described as follows: rescue of PC12 cells from polyQ htt toxicity – LDH release (AID 1610). Particulars: PC12 mutant huntingtin toxicity, final LDH at 4 uM, stronger effect = lower value. (LDH leaks from cells whose membrane has failed.)
Assay [3] can be described thus: chitosan synthesis blockers in C. neoformans – flow cytometry, Cibacron Brilliant Red staining (AID 1347148; call rule not given here;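 note: compound exposure lasted three days at 37 degrees C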). Particulars: Cryptococcus neoformans chitosan, stronger effect = lower value; at 10 µM unless noted. Background: A flow cytometer gives signals particle by particle.
Assay [4] can be described thus: growth inhibition, single agents and combos, CRL2098, cell-based, BGB or cisplatin IC20 combos, synergistic combos for chromothripsis tumors (AID 1671454).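 Note: cells exposed for 96 h before readout; 0% = vehicle DMSO and 100% = killing by high DMSO.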 Particulars: CRL2098 osteosarcoma cells, drug combinations, stronger effect = higher value.
Assay [5] in a line: growth inhibition, single agents and combos, HD-MB03, cell-based, BGB or cisplatin IC20 combos, synergistic combos for chromothripsis tumors (AID 1671455; in the data active = inhibition above about 83%;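 note: 0% = vehicle DMSO and 100% = high DMSO as cytotoxic control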). Particulars: HD-MB03 medulloblastoma cells, stronger effect = higher value.
A short description of assay [6]: growth inhibition, single agents and combos, UWB1.289, cell-based, BGB or cisplatin combos, synergistic combos for chromothripsis tumors (AID 1671456).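 Note: cells exposed to compound for four days; 0% = vehicle DMSO and 100% = killing by high DMSO.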 Particulars: UWB1.289 ovarian carcinoma cells, stronger effect = higher value.
A short description of assay [7]: growth inhibition, single agents and combos, LFS_MB_2R, cell-based, cisplatin combos, synergistic combos for chromothripsis tumors (AID 1671457).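 Note: cells exposed to compound for four days before readout.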 To be noted: LFS_MB_2R medulloblastoma cells, stronger effect = higher value.
A short description of assay [8]: UWB1.289_BRCA1 ovarian cancer growth, cell-based, BGB or cisplatin combinations (AID 1671459). To be noted: UWB1.289 BRCA1 ovarian carcinoma, drug combinations, stronger effect = higher value.
The nature of assay [9]: drug combination toxicity in non-malignant astrocytes – cell-based, BGB or cisplatin IC20 combos, cytotoxicity control for chromothriptic childhood tumor combination screen (AID 1671460).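 Note: cells exposed to compounds for 96 hours before viability readout; 0% = vehicle and 100% = killing control.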 To be noted: Human astrocytes, viability inhibition, drug combinations, at 0.5 µM, stronger effect = higher value.
A short description of assay [10]: compounds altering HSF1 focus formation in cells – imaging, Selleck Cancer Library (AID 1347162; in the data active = plate-normalised HSF1 focus index below about 0.46). To be noted: human cells, HSF1 nuclear foci imaging, at 10 µM; SSMD: measured here: HSF1 foci SSMD mean; cell count: measured here: cell number; plate-normalised HSF1 focus index: stronger effect = lower value.
Assay [11] can be described thus: signal quenchers or enhancers, Cy5 substrate/SSB – biochemical, NIH Clinical Collection, E. coli SSB, artefact control for HCV NS3 helicase inhibitor project (AID 743268; call rule not given here). Particulars: Cy5-oligo bound E. coli SSB, fluorescence interference.
The subject of assay [12] is Hepatitis C virus NS3 helicase. Briefly: blockers of NS3h binding to DNA – biochemical, fluorescence polarization, NIH Clinical Collection, primary screen (AID 743270; call rule not given here). To be noted: NS3 helicase binding to Cy5-dT15 DNA, stronger effect = higher value, concentration not given here.
In assay [13] the target is Single-stranded DNA-binding protein (Escherichia coli (strain K12)) (UniProt P0AGE0). Put plainly: SSB-ssDNA binding inhibitors – biochemical, fluorescence polarization, NIH Clinical Collection, counter-screen for HCV NS3 helicase inhibitor project (AID 743271; in the data active = inhibition above about 28%). Particulars: E. coli SSB-DNA binding, stronger effect = higher value, concentration not given here. (In fluorescence polarisation assays a small probe gives low polarisation when free and higher when bound to something large.)

The nature of assay [14]: compounds distorting NS3 helicase fluorescence signal – biochemical, NIH Clinical Collection, artefact control for HCV NS3 helicase inhibitor project (AID 743272; call rule not given here;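 note: HCV NS3 helicase with a Cy5 labelled single stranded DNA probe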). Particulars: fluorescence interference counterscreen, HCV NS3 helicase assay; stronger effect = lower value.
Where [15] appears, read: measured here: combination with BGB at IC20, at 0.5 µM.
The mark [16] stands for this setting: measured here: combination with cisplatin at IC20, at 0.5 µM.
Setting [17] is: measured here: combo with BGB at IC20, at 0.5 µM.
The mark [18] stands for this setting: measured here: combo with cisplatin at IC20, at 0.5 µM.
The mark [19] stands for this setting: measured here: inhibition with BGB combination, at 0.05 µM.
Where [20] appears, read: measured here: inhibition with cisplatin combination, at 0.05 µM.
[21] abbreviates: measured here: combination with cisplatin, at 0.5 µM.
Setting [22] is: measured here: combination with cisplatin, at 5 µM.
The mark [23] stands for this setting: BGB combination, concentration series, at 5 µM.
Where [24] appears, read: cisplatin combination, concentration series, at 5 µM.
Where [25] appears, read: measured here: combo with BGB IC20.
[26] abbreviates: measured here: combo with cisplatin IC20.

ATP-dependent translocase ABCB1 (Homo sapiens), sequence (P08183 whole entry, looked up): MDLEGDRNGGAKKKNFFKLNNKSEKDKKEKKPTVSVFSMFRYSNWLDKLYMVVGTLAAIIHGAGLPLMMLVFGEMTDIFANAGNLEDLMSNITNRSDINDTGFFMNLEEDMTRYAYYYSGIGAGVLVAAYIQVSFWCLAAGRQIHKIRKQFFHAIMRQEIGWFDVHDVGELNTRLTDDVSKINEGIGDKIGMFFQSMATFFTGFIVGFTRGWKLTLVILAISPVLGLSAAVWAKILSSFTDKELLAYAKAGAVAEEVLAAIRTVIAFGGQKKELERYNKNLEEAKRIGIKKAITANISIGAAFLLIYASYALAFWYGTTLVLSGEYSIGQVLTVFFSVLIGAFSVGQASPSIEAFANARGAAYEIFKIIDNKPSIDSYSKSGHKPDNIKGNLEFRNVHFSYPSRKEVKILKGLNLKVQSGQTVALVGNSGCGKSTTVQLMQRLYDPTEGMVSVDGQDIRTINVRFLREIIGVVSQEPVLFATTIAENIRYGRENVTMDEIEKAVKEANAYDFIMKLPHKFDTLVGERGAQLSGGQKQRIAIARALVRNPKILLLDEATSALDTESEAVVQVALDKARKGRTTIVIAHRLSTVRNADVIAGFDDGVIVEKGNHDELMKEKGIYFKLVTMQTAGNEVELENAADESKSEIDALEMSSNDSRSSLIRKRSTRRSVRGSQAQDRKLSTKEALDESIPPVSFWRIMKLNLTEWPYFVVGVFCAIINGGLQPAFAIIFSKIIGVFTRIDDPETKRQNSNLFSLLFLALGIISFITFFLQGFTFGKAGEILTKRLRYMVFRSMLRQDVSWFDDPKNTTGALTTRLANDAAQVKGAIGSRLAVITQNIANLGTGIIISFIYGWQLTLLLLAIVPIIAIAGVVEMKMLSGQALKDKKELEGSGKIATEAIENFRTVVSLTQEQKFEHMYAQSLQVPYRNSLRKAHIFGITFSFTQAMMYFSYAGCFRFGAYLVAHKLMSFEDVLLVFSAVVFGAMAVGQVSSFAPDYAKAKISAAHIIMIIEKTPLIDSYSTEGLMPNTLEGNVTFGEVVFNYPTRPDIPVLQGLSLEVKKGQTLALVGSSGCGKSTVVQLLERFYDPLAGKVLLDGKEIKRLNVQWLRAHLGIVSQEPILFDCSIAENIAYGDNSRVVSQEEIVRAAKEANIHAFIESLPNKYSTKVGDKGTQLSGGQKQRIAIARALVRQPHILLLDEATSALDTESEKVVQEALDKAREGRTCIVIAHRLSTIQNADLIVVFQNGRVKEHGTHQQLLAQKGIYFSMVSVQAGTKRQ

In the case of `COc1c2ccoc2nc2c(OC)c(OCC(O)C(C)(C)O)ccc12` (configuration not stated), in assay [1], the fluorescence slope change is 3.7% (inactive).
Turning to `CC(=O)c1c(O)c(C)c(O)c2c1OC1=CC(=O)C(C(C)=O)C(=O)C12C` (configuration not stated), in assay [2], the normalised LDH release amounted to 1.02.
`NC(=O)c1cccc(N)c1`: in [3], the fold fluorescence is 5.59 [at 367.2 µM] (inactive).
Regarding `O=C(O)c1cc([N+](=O)[O-])ccc1NCCCc1ccccc1`, the fold fluorescence in assay [3] was 4.56 [at 166.5 µM] (inactive).
On to `CC(CCc1ccc(O)cc1)NCCc1ccc(O)c(O)c1` (configuration not stated), for which the fluorescence slope change in [1] is 19.4% (inactive).
With `CCCC(=O)Nc1ncnc2c1ncn2[C@@H]1O[C@@H]2COP(=O)(O)O[C@H]2[C@H]1OC(=O)CCC`, the fold fluorescence in [3] was 10.2 [at 101.8 µM] (inactive).
As to `O=C1C=CC(=C(c2ccc(O)cc2)c2ccc(O)cc2)C=C1`, in assay [2], the normalised LDH release came out at 0.611.
For the molecule `COc1cc(NS(C)(=O)=O)ccc1Nc1c2ccccc2nc2ccccc12`, the inhibition was 3.39% (inactive) and -17.2% (inactive) in assay [4] (at 0.5 µM); 5.83% and -2.6% in assay [4] (setting [15]); 6.88% and -21.3% in assay [4] (setting [16]); 89.9% (active) and 92.8% (active) in [5] (at 0.5 µM); 85.2% and 89.8% in assay [5] (setting [17]); 93.1% and 93.7% in assay [5] (setting [18]). For the same molecule, the inhibition in assay [6] (at 0.5 µM) was 34.8% (inactive) and 27.8% (inactive); in assay [6] (setting [19]) it was -10.9% and -18.9%; in assay [6] (setting [20]) it was 5.17% and -0.785%; in assay [7] (at 0.5 µM), -7.33% (inactive) and -4.82% (inactive); in assay [7] (setting [21]), -3.1% and -25.3%; in assay [7] (setting [22]) it was 21% and 20.3%. Moreover, the inhibition in assay [8] (setting [23]) was 79.6% and 77.5%; in assay [8] (at 0.5 µM), 31% (inactive) and 27.1% (inactive); in [8] (setting [24]), 109% and 107%; in assay [9], 47.7% (inactive) and 54% (inactive); in assay [9] (setting [25]), 46.6% and 56.1%; in assay [9] (setting [26]), 26.6% and 33.1%.
As for `N=c1ccn2c(n1)O[C@H]1[C@H](O)[C@@H](CO)O[C@H]12`, the inhibition in assay [4] (at 0.5 µM) is 32.1% (inactive); in assay [4] (setting [15]), -10.4%; in [4] (setting [16]), 52.4%; in [5] (at 0.5 µM) it was 89.9% (active); in assay [5] (setting [17]), 84%; in assay [5] (setting [18]), 91.1%. Further, the inhibition in assay [6] (at 0.5 µM) was 1.85% (inactive); in assay [6] (setting [19]), -40.2%; in [6] (setting [20]), -14.8%; in assay [7] (at 0.5 µM), -10.7% (inactive); in assay [7] (setting [21]), 6.24%; in [7] (setting [22]) it was 44.7%. In addition, the inhibition is 22.3% in assay [8] (setting [23]); 7.05% (inactive) in assay [8] (at 0.5 µM); 41.2% in assay [8] (setting [24]); 27.9% (inactive) in assay [9]; 22.9% in assay [9] (setting [25]); 18.2% in assay [9] (setting [26]).
Turning to `C[C@H]1C[C@H]2[C@@H]3CCC4=CC(=O)C=C[C@]4(C)[C@@]3(F)[C@@H](O)C[C@]2(C)[C@@]1(O)C(=O)CO`, the fluorescence slope change in assay [1] was 18% (inactive).
In the case of `COC1=C(OC)C(=O)C(C/C=C(\C)CC/C=C(\C)CC/C=C(\C)CC/C=C(\C)CC/C=C(\C)CC/C=C(\C)CC/C=C(\C)CC/C=C(\C)CC/C=C(\C)CCC=C(C)C)=C(C)C1=O`, in assay [10], the SSMD amounted to 2.18, the cell count was found to be 7460 and the plate-normalised HSF1 focus index was 1.08 (inactive).
As to `COc1cc([C@@H]2c3cc4c(cc3[C@@H](O[C@@H]3O[C@@H]5CO[C@@H](c6cccs6)O[C@H]5[C@H](O)[C@H]3O)[C@H]3COC(=O)[C@H]23)OCO4)cc(OC)c1O`, the inhibition in assay [4] (at 0.5 µM) is 5.54% (inactive) and 23.7% (inactive); in [4] (setting [15]), 22% and 28.7%; in [4] (setting [16]), -12.5% and 10.8%; in assay [5] (at 0.5 µM), 96.4% (active) and 98.5% (active); in assay [5] (setting [17]), 94.6% and 97.5%; in [5] (setting [18]) it was 96.6% and 99.1%. The inhibition in assay [6] (at 0.5 µM) was 18.6% (inactive) and 46.3% (inactive); in assay [6] (setting [19]) it was -23.8% and 2.23%; in assay [6] (setting [20]) it was -2.66% and 12.3%; in [7] (at 0.5 µM), -16.4% (inactive) and -13.1% (inactive); in [7] (setting [21]) it was -12.1% and -0.448%; in assay [7] (setting [22]), -6.88% and 18.4%. The inhibition in [8] (setting [23]) is 94.5% and 109%; in assay [8] (at 0.5 µM), 16.2% (inactive) and 36.5% (inactive); in [8] (setting [24]), 117% and 124%; in assay [9] it was 47.8% (inactive) and 52.6% (inactive); in [9] (setting [25]) it was 42.5% and 54.3%; in assay [9] (setting [26]), 28% and 33.1%.
Take `C[C@H]1O[C@@H](O[C@H]2[C@@H](O)C[C@H](O[C@H]3[C@@H](O)C[C@H](O[C@H]4CC[C@@]5(C)[C@H](CC[C@@H]6[C@@H]5C[C@@H](O)[C@]5(C)[C@@H](C7=CC(=O)OC7)CC[C@]65O)C4)O[C@@H]3C)O[C@@H]2C)C[C@H](O)[C@@H]1O`: the fluorescence slope change in assay [1] is 24.1% (inactive).
`CC(=O)[C@H]1CC[C@H]2[C@@H]3CCC4=CC(=O)CC[C@]4(C)[C@H]3CC[C@]12C`: the fluorescence slope change in assay [1] is 82.5% (active). In addition, the results for the fluorescence ratio in assay [11] and in [14] were 0.96 (inactive) and 0.92 (inactive), respectively. Further, the inhibition in [12] was -6.73% (inactive); in [13], 1.44% (inactive).
In the case of `CC(C)C[C@H]1C(=O)N2CCC[C@H]2[C@]2(O)O[C@](NC(=O)[C@@H]3C=C4c5cccc6[nH]c(Br)c(c56)C[C@H]4N(C)C3)(C(C)C)C(=O)N12`, the fluorescence slope change in assay [1] was 115% (active).
